Records with an inconclusive call do not appear. Activity calls are given as the source filed them. Rule for the calls, unless noted: active = hit-call score of the fitted dose curve at least 0.9, where 1 is the maximum; inactive = score below 0.9.
Legend:
[1] = molecular target: Paired box protein Pax-6 (Homo sapiens) (UniProt P26367); experiment: ATG_Pax6_CIS: Attagene CIS-FACTORIAL HepG2 Assay for human Paired Box 6 (PAX6) (AID 2282956); details: HepG2 CIS-FACTORIAL PAX6 reporter transcription, RNA readout; actives raise or lower the signal
Outline: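 Read-out is reporter transcript level, measured by RT-PCR with fluorescent primer extension and capillary electrophoresis after 24 h dosing of transfected HepG2 cells. Activity in either direction fitted relative to DMSO control.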

[2] = ATG_PXRE_CIS: Attagene CIS-FACTORIAL HepG2 Assay for human Pregnane X Receptor Element (PXRE) (AID 2282957); details: HepG2 Attagene CIS-FACTORIAL PXRE reporter, mRNA; actives raise or lower the signal
Outline: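 After a 24 h chemical incubation, total RNA from transfected HepG2 cells was reverse-transcribed and reporter cDNA amplified, FAM-labeled, HpaI-digested and sized by capillary electrophoresis. DMSO served as baseline for bidirectional curve fitting.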

[3] = ATG_PPRE_CIS: Attagene CIS-FACTORIAL HepG2 Assay for human Peroxisome Proliferator-activated Response Element (PPRE) (AID 2282958); details: HepG2 PPRE cis-element reporter, Attagene transcription factor profiling; actives raise or lower the signal
Outline: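 Transcript-level reporter induction in transfected HepG2 cells after 24 h chemical exposure, quantified by fluorescence from RT-PCR products separated by capillary electrophoresis.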

[4] = ATG_Sox_CIS: Attagene CIS-FACTORIAL HepG2 Assay for human SRY-box transcription factor (SOX) (AID 2282960); details: HepG2 Attagene cis-factorial SOX reporter, mRNA; actives raise or lower the signal
Outline: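 Cells were transfected with reporter constructs under cis-regulatory promoters, then exposed to chemicals for 24 h. Reporter transcripts were quantified by fluorescence after RT-PCR and capillary electrophoresis; activity was fitted in both directions against DMSO.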

[5] = molecular target: Transcription factor Sp1 (Homo sapiens) (UniProt P08047); experiment: ATG_Sp1_CIS: Attagene CIS-FACTORIAL HepG2 Assay for human Specificity Protein 1 (Sp1) (AID 2282961); details: HepG2 Sp1 cis-reporter transcription, actives raise or lower the signal
Outline: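 Measures mRNA induction of an Sp1-linked reporter in HepG2 cells 24 h post-dosing. Multiplexed reporters read by RT-PCR and capillary electrophoresis; DMSO serves as negative control and baseline.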

[6] = ATG_SREBP_CIS: Attagene CIS-FACTORIAL HepG2 Assay for human Sterol Regulatory Element Binding (SREBP) (AID 2282962); details: HepG2 Attagene cis-factorial SREBP reporter, mRNA; actives raise or lower the signal
Outline: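 Endogenous SREBP activity read as cis-element-driven reporter transcript in transiently transfected HepG2, 24 h post-dosing; quantified via RT-PCR plus capillary electrophoresis of fluorescent fragments. Gain or loss of signal fitted relative to DMSO baseline.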

[7] = molecular target: Signal transducer and activator of transcription 3 (Homo sapiens) (UniProt P40763); experiment: ATG_STAT3_CIS: Attagene CIS-FACTORIAL HepG2 Assay for human Signal Transducer and Activator of Transcription 3 (STAT3) (AID 2282963); details: HepG2, Attagene cis-factorial STAT3 reporter transcription; actives raise or lower the signal
Outline: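 Uses human liver HepG2 transiently carrying cis-regulated reporter transcription units. Following 24 h dosing, reporter mRNA induction was detected by RT-PCR and capillary electrophoresis, analysed bidirectionally versus DMSO.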

[8] = ATG_TA_CIS: Attagene CIS-FACTORIAL HepG2 Assay for human TA Basal Promoter (AID 2282964); details: HepG2 Attagene CIS-factorial TA basal promoter reporter; actives raise or lower the signal
Outline: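 HepG2 cells transiently transfected with multiplexed cis-promoter reporter units, dosed 24 h. Reporter mRNA measured by RT-PCR, 6-FAM labelling, HpaI digestion and capillary electrophoresis; bidirectional fit versus DMSO baseline, serving as background control.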

[9] = ATG_TCF_b_cat_CIS: Attagene CIS-FACTORIAL HepG2 Assay for human T-Cell-Factor with beta-catenin (TCF/b-cat) (AID 2282965); details: HepG2 TCF/beta-catenin cis-reporter transcription, actives raise or lower the signal
Outline: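 Using capillary electrophoresis as the read-out, labelled reporter cDNA fragments from transiently transfected HepG2 were sized and quantified. Exposure lasted 24 hours; activity in either direction was referenced to DMSO.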

[10] = ATG_TAL_CIS: Attagene CIS-FACTORIAL HepG2 Assay for human TAL Basal Promoter (AID 2282966); details: HepG2 Attagene cis-factorial TAL promoter reporter; actives raise or lower the signal;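 note: background control endpoint measuring basal TAL promoter reporter mRNA not a specific factor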
Outline: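 Basal-promoter background-control endpoint from a multiplexed HepG2 reporter panel. Cells were exposed 24 h, then reporter mRNA was read by RT-PCR/CE fluorescence and fitted in both directions relative to DMSO.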

[11] = ATG_TGFb_CIS: Attagene CIS-FACTORIAL HepG2 Assay for human Transforming Growth Factor (TGF) (AID 2282967); details: HepG2 Attagene CIS TGFb reporter, mRNA transcription; actives raise or lower the signal
Outline: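 HepG2 cells transiently transfected with cis-promoter-driven multiplexed reporter units; 24 h compound exposure. Reporter mRNA measured by RT-PCR, 6-FAM labeling, HpaI digestion and capillary electrophoresis; bidirectional fit versus DMSO baseline.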

[12] = molecular target: Steroid hormone receptor ERR1 (Homo sapiens) (UniProt P11474); experiment: ATG_ERRa_TRANS: Attagene TRANS-FACTORIAL HepG2 Assay for human Estrogen-Related Receptor alpha (ERRa) (AID 2282971; active = hit-call score of the fitted dose curve at least 0.9, where 1 is the maximum); details: HepG2 Attagene TRANS reporter, ERRa transactivation
Outline: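 HepG2 cells transiently transfected with GAL4-UAS reporter units and chimeric NR-Gal4 constructs; after 24 hour compound incubation, reporter mRNA quantified by RT-PCR, fluorescent labelling and capillary electrophoresis, gain of signal versus DMSO.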

[13] = molecular target: X-box-binding protein 1 (Homo sapiens) (UniProt P17861); experiment: ATG_Xbp1_CIS: Attagene CIS-FACTORIAL HepG2 Assay for human X-box Binding Protein 1 (XBP1) (AID 2282972); details: HepG2 XBP1 cis-element reporter, Attagene multiplex; actives raise or lower the signal
Outline: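 Reporter transcripts were quantified by RT-PCR with fluorescent primer extension and capillary electrophoresis after 24 h chemical exposure. Cells: transiently transfected HepG2 carrying cis-regulated reporter constructs; data fitted bidirectionally relative to DMSO.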

[14] = ATG_GAL4_TRANS: Attagene TRANS-FACTORIAL HepG2 Assay for GAL4 (Internal Marker) (AID 2282976; active = hit-call score of the fitted dose curve at least 0.9, where 1 is the maximum); details: HepG2 Attagene TRANS GAL4 internal marker reporter
Outline: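 Background-control readout: GAL4-UAS reporter transcript in transiently transfected HepG2 cells after 24 h compound exposure. Measured by RT-PCR, 6-FAM primer extension, HpaI digest and capillary electrophoresis; gain-of-signal fit versus DMSO.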

[15] = ATG_RORE_CIS: Attagene CIS-FACTORIAL HepG2 Assay for human RAR-related Orphan Receptor Element (RORE) (AID 2282959); details: HepG2 Attagene cis-factorial RORE reporter, mRNA; actives raise or lower the signal
Outline: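 Multiplexed reporter assay measuring mRNA induction from a cis promoter element in transiently transfected HepG2 cells after 24 h treatment. Detection via RT-PCR and capillary electrophoresis fluorescence; DMSO serves as baseline.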

[16] = ATG_VDRE_CIS: Attagene CIS-FACTORIAL HepG2 Assay for human Vitamin D Receptor Element (VDRE) (AID 2282968); details: HepG2 VDRE cis-reporter transcription, actives raise or lower the signal
Outline: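 Transfected HepG2 reporter cells, chemical treatment 24 h. RNA isolated, cDNA amplified with reporter-specific primers, products analysed by capillary electrophoresis. Endpoint fitted in both directions versus DMSO.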

[17] = molecular target: Estrogen receptor (Homo sapiens) (UniProt P03372); experiment: ATG_ERa_TRANS: Attagene TRANS-FACTORIAL HepG2 Assay for human Estrogen Receptor alpha (ERa) (AID 2282970; active = hit-call score of the fitted dose curve at least 0.9, where 1 is the maximum); details: HepG2 Attagene TRANS ERa GAL4 reporter, mRNA
Outline: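 Gal4-fusion ERa transactivation, measured as reporter transcript level in transiently transfected HepG2 cells. Exposure 24 h; RT-PCR plus capillary electrophoresis with fluorescence detection.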

[18] = ATG_M_19_TRANS: Attagene TRANS-FACTORIAL HepG2 Assay for M19 Transcription Factor (Internal Marker) (AID 2282974; active = hit-call score of the fitted dose curve at least 0.9, where 1 is the maximum); details: HepG2 Attagene TRANS-FACTORIAL M19 internal marker reporter
Outline: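 After transfection of HepG2 with GAL4-UAS-driven reporter constructs, cells are dosed for 24 h. Total RNA is reverse-transcribed, reporter sequences PCR-amplified and labelled, then HpaI-digested and sized by capillary electrophoresis.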

Measured: AC50

Chain of X-box-binding protein 1 (Homo sapiens) (P17861 whole entry, looked up): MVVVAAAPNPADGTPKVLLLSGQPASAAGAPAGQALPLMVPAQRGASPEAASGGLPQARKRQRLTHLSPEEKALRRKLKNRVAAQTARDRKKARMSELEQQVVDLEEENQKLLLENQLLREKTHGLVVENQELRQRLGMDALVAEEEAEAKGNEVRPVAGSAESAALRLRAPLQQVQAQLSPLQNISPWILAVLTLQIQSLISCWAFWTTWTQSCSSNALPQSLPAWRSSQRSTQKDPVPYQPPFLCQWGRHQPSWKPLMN
Chain of Transcription factor Sp1 (Homo sapiens) (P08047 whole entry, looked up): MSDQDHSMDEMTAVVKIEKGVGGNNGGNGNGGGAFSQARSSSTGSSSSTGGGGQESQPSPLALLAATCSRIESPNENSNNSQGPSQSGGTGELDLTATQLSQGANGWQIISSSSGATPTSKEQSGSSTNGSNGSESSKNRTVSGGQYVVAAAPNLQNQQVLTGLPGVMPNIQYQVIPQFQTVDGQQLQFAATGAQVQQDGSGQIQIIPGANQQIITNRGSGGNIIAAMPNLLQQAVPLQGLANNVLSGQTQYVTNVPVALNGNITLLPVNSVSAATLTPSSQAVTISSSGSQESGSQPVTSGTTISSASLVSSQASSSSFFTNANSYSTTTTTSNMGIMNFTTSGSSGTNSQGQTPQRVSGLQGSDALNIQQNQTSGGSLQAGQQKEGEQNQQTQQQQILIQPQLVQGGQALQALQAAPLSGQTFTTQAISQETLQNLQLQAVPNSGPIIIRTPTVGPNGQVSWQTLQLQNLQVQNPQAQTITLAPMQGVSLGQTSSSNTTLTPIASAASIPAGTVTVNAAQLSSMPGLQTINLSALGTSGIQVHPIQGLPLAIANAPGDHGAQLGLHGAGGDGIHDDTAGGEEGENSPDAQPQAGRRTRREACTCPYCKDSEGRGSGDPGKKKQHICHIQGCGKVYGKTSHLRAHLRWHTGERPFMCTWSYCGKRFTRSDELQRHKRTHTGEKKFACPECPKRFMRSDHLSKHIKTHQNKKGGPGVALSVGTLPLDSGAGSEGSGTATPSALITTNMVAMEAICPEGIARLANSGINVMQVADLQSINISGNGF
Chain of Paired box protein Pax-6 (Homo sapiens) (P26367 whole entry, looked up): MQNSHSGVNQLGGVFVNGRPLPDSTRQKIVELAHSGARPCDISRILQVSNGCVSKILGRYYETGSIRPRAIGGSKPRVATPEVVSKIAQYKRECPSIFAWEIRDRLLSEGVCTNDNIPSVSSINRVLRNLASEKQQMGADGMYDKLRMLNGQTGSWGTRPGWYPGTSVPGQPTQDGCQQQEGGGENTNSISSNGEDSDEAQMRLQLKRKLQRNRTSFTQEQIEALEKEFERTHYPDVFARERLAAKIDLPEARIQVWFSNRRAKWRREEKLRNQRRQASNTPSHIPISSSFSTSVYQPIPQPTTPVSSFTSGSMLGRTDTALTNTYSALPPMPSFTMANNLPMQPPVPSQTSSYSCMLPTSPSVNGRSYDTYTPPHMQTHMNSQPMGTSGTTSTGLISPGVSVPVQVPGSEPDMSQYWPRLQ
Chain of Estrogen receptor (Homo sapiens) (P03372 whole entry, looked up, the tested form may be a part): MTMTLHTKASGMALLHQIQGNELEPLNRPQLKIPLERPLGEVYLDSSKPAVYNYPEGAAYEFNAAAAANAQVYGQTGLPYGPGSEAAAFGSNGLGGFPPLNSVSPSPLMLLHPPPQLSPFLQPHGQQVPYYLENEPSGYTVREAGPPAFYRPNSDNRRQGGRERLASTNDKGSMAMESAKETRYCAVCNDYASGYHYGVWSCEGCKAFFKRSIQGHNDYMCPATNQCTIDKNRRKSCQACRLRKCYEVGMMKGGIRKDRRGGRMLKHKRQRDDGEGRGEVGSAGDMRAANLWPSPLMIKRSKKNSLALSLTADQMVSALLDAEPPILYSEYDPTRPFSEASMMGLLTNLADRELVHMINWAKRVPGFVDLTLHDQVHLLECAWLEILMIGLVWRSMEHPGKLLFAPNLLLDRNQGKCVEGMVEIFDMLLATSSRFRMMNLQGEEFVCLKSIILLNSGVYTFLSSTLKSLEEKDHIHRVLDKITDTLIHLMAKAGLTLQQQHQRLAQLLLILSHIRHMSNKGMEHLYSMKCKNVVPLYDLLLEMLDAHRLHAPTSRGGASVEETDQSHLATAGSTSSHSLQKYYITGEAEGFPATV
Chain of Signal transducer and activator of transcription 3 (Homo sapiens) (P40763 whole entry, looked up): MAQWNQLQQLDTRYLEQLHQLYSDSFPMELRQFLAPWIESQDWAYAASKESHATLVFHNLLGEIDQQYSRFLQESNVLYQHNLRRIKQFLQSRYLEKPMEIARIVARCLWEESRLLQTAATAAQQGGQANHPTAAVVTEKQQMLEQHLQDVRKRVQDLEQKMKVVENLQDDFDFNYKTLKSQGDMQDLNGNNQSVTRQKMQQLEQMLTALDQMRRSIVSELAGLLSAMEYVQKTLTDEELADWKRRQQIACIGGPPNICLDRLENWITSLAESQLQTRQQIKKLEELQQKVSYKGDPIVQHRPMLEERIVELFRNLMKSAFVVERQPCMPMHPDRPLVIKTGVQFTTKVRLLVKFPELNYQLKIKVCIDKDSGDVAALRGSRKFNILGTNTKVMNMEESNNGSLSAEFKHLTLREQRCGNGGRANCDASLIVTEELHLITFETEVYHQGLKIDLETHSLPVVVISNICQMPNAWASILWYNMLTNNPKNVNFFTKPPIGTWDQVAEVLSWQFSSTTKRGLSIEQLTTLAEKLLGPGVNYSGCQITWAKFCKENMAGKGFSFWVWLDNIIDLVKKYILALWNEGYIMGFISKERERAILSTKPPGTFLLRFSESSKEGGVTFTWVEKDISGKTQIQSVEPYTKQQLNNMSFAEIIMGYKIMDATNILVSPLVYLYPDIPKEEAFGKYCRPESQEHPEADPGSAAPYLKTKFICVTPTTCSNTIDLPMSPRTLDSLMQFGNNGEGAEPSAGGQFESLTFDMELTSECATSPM
Chain of Steroid hormone receptor ERR1 (Homo sapiens) (P11474 whole entry, looked up, the tested form may be a part): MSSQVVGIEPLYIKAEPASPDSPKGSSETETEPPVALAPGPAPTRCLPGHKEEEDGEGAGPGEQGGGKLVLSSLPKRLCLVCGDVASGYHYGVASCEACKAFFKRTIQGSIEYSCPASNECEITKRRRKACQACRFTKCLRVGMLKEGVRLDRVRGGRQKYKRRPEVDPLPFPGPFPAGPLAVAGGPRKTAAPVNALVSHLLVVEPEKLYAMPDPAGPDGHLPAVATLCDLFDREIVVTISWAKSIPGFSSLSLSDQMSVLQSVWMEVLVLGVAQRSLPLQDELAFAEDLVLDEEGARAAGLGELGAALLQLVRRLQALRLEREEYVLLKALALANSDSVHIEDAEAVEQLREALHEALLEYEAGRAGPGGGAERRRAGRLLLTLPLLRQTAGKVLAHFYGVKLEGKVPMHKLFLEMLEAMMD

N#CCCCC(C#N)CCC#N (centres undefined)
not listed: [15] | [16] | [17] | [18]
inactive: all other assays above

CCCC1CCOC(C)S1 (centres undefined)
active: [2] 54 µM
not listed: [3] | [12]
inactive: all other assays above

Nc1ccn([C@H]2CC[C@@H](CO)O2)c(=O)n1
not listed: [12] | [14] | [16] | [17] | [18]
inactive: all other assays above

CCCCOC(=O)C(C)OC(=O)CCC (centres undefined)
not listed: [17] | [18]
inactive: all other assays above

CCCCCCCCOC(C)=O
active: [2] 73.1 µM
not listed: [12] | [14] | [17]
inactive: all other assays above

CC(C)(C)c1cccc(O)c1
active: [2] 11.5 µM | [16] 28.1 µM | [17] 14.7 µM
not listed: [12] | [14] | [15] | [18]
inactive: all other assays above

CC(=O)OC(C)(C)C
not listed: [12] | [16] | [17]
inactive: all other assays above

O=C(O)C1=NN(c2ccc(S(=O)(=O)O)cc2)C(=O)C1
active: [2] 45.8 µM
not listed: [10] | [12] | [15] | [16]
inactive: all other assays above

CCCC(O)C(CC)CO (centres undefined)
active: [2] 47.6 µM
not listed: [9] | [12] | [14] | [16] | [17] | [18]
inactive: all other assays above

From PubChem BioAssay (EPA / NIEHS)
